The supplement of paper PMC6992640
± gives the standard deviation of the averaged measurements.

The compounds below were run on UCD52 (cells of a triple-negative basal-like breast cancer xenograft) (assay: cell viability (% of vehicle); higher = less cytotoxic). Conditions: 10 µM; 72 h.
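Further: PDX cells carrying CMV promoter-driven luciferase, viability read as total photon flux per second by IVIS imaging following D-luciferin, vehicle control 0.1% DMSO.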

Row | SMILES | cell viability
1 | COC(=O)C(c1ccccc1Cl)N1CCc2sccc2C1.O=S(=O)(O)O (configuration not stated) [Clopidogrel] | 76.7 ± 16
2 | CC(C)(C)C(=O)C(Oc1ccc(Cl)cc1)n1ccnc1 (configuration not stated) [Climbazole] | 96 ± 10
3 | CCCN(CCC)CCc1cccc2c1CC(=O)N2.Cl [Ropinirole HCl] | 78.9 ± 7.1
4 | CCCC(=O)Nc1ccc(OCC(O)CNC(C)C)c(C(C)=O)c1.Cl (configuration not stated) [Acebutolol HCl] | 97.1 ± 7
5 | O=C(O)C=Cc1ccccc1 [Cinnamic acid] | 98.4 ± 12
6 | Nc1nc(=O)c2nc(CNc3ccc(C(=O)NC(CCC(=O)O)C(=O)O)cc3)cnc2[nH]1 (configuration not stated) [Folic acid] | 92.4 ± 23
7 | OCC(O)CN1CCN(c2ccccc2)CC1 (configuration not stated) [Dropropizine] | 98.7 ± 2.5
8 | CN(C)CCC(c1ccccc1)c1ccccn1.O=C(O)C=CC(=O)O (configuration not stated) [Pheniramine Maleate] | 117 ± 27
9 | CC(C)(C)c1cc(NC(=O)Nc2ccc(-c3cn4c(n3)sc3cc(OCCN5CCOCC5)ccc34)cc2)no1 [Quizartinib (AC220)] | 146 ± 29
10 | O=c1nc[nH]c2c1ncn2C1CCC(CO)O1 (configuration not stated) [Didanosine] | 96.8 ± 9.7
11 | CC1(C)SC2C(NC(=O)Cc3ccccc3)C(=O)N2C1C(=O)[O-].[Na+] (configuration not stated) [Penicillin G Sodium] | 99.7 ± 20
12 | CCCCC(=O)N(Cc1ccc(-c2ccccc2-c2nnn[nH]2)cc1)[C@H](C(=O)O)C(C)C.CCOC(=O)[C@H](C)C[C@@H](Cc1ccc(-c2ccccc2)cc1)NC(=O)CCC(=O)O | 95.1 ± 8.6
